Screening results (PubChem)
Sampled rows, rich in hits. Any-hit rate of the full collection: about 15%.
DT40 TDP1 CPT: growth inhibition of DT40 Tdp1-/-;hTDP1 cells with camptothecin (screen for TDP1 inhibitors) | chicken DT40 Tdp1-/-;hTDP1 cells + 20 nM CPT, ATP luminescence, 48 h | Potency, µM (series often up to 46.2 µM), for the others: at the highest dose activity change, negative = growth inhibition, hits mostly inhibitors | actives 12% (n = 420,000) | AID 686979; note: nearly all actives have a fitted effect of over 55% in size
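Cell growth measured by CellTiter-Glo luminescence after a minimum 48 h, 37 C compound exposure with 20 nM CPT in Tdp1-knockout DT40 cells stably expressing hTDP1, seeded 400/well; qHTS titration format.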
ALOX12 inh: inhibitors of human 12S-lipoxygenase ALOX12; P18054; purified 12hLO, xylenol orange hydroperoxide absorbance; Potency, µM (titrated, usually from 108 µM), inactives show at the top dose activity change, negative = inhibition, most hits filed as inhibitors; actives 1.1% (n = 580,000); AID 1671190
Target sequence (P18054 whole entry, looked up): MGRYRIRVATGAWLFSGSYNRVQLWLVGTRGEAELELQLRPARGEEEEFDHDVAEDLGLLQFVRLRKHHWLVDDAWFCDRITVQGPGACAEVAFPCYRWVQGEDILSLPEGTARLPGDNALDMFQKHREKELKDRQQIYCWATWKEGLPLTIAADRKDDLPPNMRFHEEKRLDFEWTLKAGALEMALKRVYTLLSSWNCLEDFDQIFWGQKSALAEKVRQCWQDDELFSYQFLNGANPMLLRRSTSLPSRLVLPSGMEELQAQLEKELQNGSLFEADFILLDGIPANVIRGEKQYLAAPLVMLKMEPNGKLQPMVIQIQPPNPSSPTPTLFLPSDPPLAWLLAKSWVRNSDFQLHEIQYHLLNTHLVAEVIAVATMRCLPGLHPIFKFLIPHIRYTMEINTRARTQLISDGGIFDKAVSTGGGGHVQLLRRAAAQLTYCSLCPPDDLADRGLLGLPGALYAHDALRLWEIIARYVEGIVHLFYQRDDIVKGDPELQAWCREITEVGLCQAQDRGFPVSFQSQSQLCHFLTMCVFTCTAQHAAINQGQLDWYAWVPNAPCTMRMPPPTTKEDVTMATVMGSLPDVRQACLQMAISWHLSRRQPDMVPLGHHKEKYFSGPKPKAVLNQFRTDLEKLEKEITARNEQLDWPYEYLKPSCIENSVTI
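Hydroperoxide product was detected by ferrous iron/xylenol orange as the 573 to 405 nm absorbance ratio. Arachidonic acid at 40 uM (final) was turned over for 30 min at room temperature by 150 nM human 12hLO, pH 7.0 Hepes buffer, after 15 min compound preincubation.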
RORgamma inh: inhibitors of mouse ROR gamma transcriptional activity. Drosophila S2 Gal4-RORgamma UAS-luciferase reporter, 20 h. Potency, µM (highest dose often 53.6 µM), without a hit: top-dose activity change, negative = inhibition, hits mostly inhibitors. actives 5.4% (n = 310,000). AID 2551; note: nearly all actives have a fitted effect of over 60% in size
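Stable Schneider cell line, Gal4 DNA-binding domain fused to ROR gamma, UAS-luciferase. Cmpd 1 hr RT → CuSO4 700 uM final → 20 hr RT → luciferase reagent 10 min → luminescence.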
ELG1 repair inh: blocks ELG1-dependent DNA repair in HEK293T cells; actives 2.3% (n = 330,000); Potency, µM (top dose mostly 46.1 µM), without a hit: at the highest dose activity change, negative = inhibition, hits mostly inhibitors; HEK293T ELG1-luciferase reporter, luminescence, 16 h; DNA damage induced by 5-fluorouridine; note: nearly all actives have a fitted effect of over 55% in size
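5-Fluorouridine DNA damage + compound/DMSO, 2,000 cells/well, 16 h, 37 °C/5% CO2. ONE-Glo, 30 min RT, luminescence. Readout = decrease in reporter signal.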
Gal4-VP16 FLuc: Gal4-VP16 reporter inhibition counter-screen | Drosophila S2 Gal4-VP16 UAS-luciferase, luminescence, 20 h | Potency, µM (titrated, usually from 53.6 µM), for the others: top-dose activity, negative = inhibition, usual class: inhibitors | actives 3.5% (n = 310,000) | AID 2546;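 note: Gal4-VP16 expression switched on by copper sulfate through the metallothionein promoter; nearly all actives have a fitted effect of over 50% in size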
DT40 TDP1 no CPT: qHTS for Inhibitors of human tyrosyl-DNA phosphodiesterase 1 (TDP1): qHTS in cells in absence of CPT; AID 686978, 2013; DT40 Tdp1-/- hTDP1 cells, no CPT, ATP luminescence, 48 h; Potency, µM (series often up to 46.2 µM), for inactives: top-dose activity change, negative = growth inhibition, actives largely listed as inhibitors; actives 15% (n = 420,000); note: nearly all actives have a fitted effect of over 55% in size
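Chicken DT40 Tdp1-/- cells complemented with human TDP1, screened without camptothecin (DMSO vehicle only), 400 cells/well. Compounds pin-transferred, cells incubated at 37 °C for at least 48 hr. Growth read as ATP-dependent luminescence (CellTiter-Glo, 30 min at RT).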
Active calls of the source: *; ? = inconclusive; . = no result shown; [ ] = dose if it differs, or a comment. Calls come from the whole dose curve; as a rule, active = well fitted curve in the direction sought with a large enough effect; inconclusive = small, poorly fitted or top-dose-only effect, or another doubt; inactive = no such curve, though single readings can be large; an effect the other way counts as inactive or inconclusive. % is set by controls: 0 for no effect and ±100 for the full control effect; potency is the fitted concentration of half-maximal effect.

SMILES	DT40 TDP1 CPT	ALOX12 inh	RORgamma inh	ELG1 repair inh	Gal4-VP16 FLuc	DT40 TDP1 no CPT
CN1CCC(N2CC[C@H](c3nnc(-c4ccc(N(C)C)cc4)o3)C2)CC1	.	23.9%[176 µM]	.	.	.	.
O=C(NC(=S)NCCc1ccccc1)c1ccccc1F	-27.8%	?	17.8µM*	?	?	-4.4%
Cc1cccc(-n2ncc3c2CCCC3NC(=O)CCc2cccnc2)c1C (stereo not given)	?	10.4%	23.5%	?	?	?
COCCn1ncc(N2CCC(NC(=O)COc3ccc(F)cc3)CC2)cc1=O	.	18.8%	.	.	.	.
CC(C)CCn1c(Sc2nc3ccccc3o2)nc2c1c(=O)[nH]c(=O)n2C	18.4µM*	?	-23.3%	4.7%	?	16.4µM*
CC(C(=O)Nc1ccc2[nH]c(=O)[nH]c2c1)N(C)Cc1ccccc1N1CCCCC1 (stereo not given)	.	7.3%	.	.	.	.
O=C(NC(=S)NNC(=O)[C@H]1C[C@@H]1c1ccccc1)c1cccc(F)c1	-28.9%	?	11.2µM*	?	?	-13.2%
Cc1nnnn1CCCN1CCc2onc(-c3ccc(C(F)(F)F)cc3)c2C1	.	-25.8%	.	.	.	.
CN(C)c1ccc(C(C(=O)NC2CCCCC2)N(Cc2ccco2)C(=O)c2snc(C(N)=O)c2N)cc1 (stereo not given)	?	-8.4%	22.9%	?	3.0%	9.2µM*
COc1ccccc1Nc1nnc(-c2cc3cccc(OC)c3oc2=O)s1	.	-23.7%	.	.	.	.
COC(=O)c1c(NC(=O)Cc2cccs2)sc(C(=O)NC2CCCCC2)c1C	?	7.1%	.	.	.	?
Cc1ccc(OCC(=O)Nc2ccc(O)c(-c3nc4ccccc4o3)c2)cc1	11.6µM*	0.0%	-0.1%	-12.0%	-4.7%	?
COc1cc2ccccc2cc1C(=O)Nc1nnc(-c2ccncc2)o1	-9.8%	5.8%	7.08µM*	-13.3%	10µM*	-20.9%
CCOC(=O)C[C@H]1c2cc(F)ccc2S(=O)(=O)N1Cc1cc(OC)c(OC)c(OC)c1	10µM*	.	.	.	.	11.2µM*
COCCCNC(=O)Nc1ccc2nc(N3CCOCC3)cc(C)c2c1	.	5.3%	.	.	.	.
C=C(C)CSc1nc2c(c(=O)[nH]c(=O)n2C)n1CCC(C)C	14.6µM*	-4.6%	-0.4%	?	-8.2%	16.4µM*
CN(C(=O)C1CCCN(c2ncnc3c2nc2n3CCCCC2)C1)c1ccccc1F (stereo not given)	23.1µM*	-2.7%	.	.	.	11.6µM*
C=CCn1c(SCC(=O)Nc2cc(OC)c(NC(=O)c3ccco3)cc2OC)nnc1-c1ccncc1	-26.5%	-17.8%	?	23.1µM*	1.9%	?
Cc1ccc(S(=O)(=O)Oc2ccc3c(c2)O/C(=C\c2cccc(C)c2)C3=O)cc1	.	4.3%	.	.	.	.
O=C(NC(=S)NCc1ccccc1)c1ccccc1Br	5.3%	0.0%	8.91µM*	?	10µM*	7.6%
CCc1ccc2nc(SCC(=O)N(CC)CC)c(C#N)cc2c1	20.6µM*	-10.7%	?	-25.3%	-2.2%	14.6µM*
CCCc1cc(C(=O)OC)c(NC(=O)Cc2c(Cl)cccc2Cl)s1	.	19.6%	.	.	.	.
